TGFb inhibitor: inhibitors of TGF-b signaling; HepG2 CAGA-GFP TGF-b/SMAD3 reporter, GFP fluorescence, 18 h; TGF-beta stimulated, 500 pg/mL final; Potency, µM (series often up to 46.1 µM), for the others: at the top dose activity, negative = inhibition, hits mostly inhibitors; 410,000 compounds, 1.2% hits; further: on the % scale 0 is the no-effect control and ±100 the full control effect; nearly all actives have a fitted effect of over 65% in size
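Per well, imaged GFP fluorescence of HEPG2 CAGA-GFP cells gives the signal; cells get compound, then TGF-beta (500 pg/mL final), 18 h at 37 degrees C; %Activity versus -TGF-beta and +DMSO controls.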
DT40 TDP1 no CPT: qHTS for Inhibitors of human tyrosyl-DNA phosphodiesterase 1 (TDP1): qHTS in cells in absence of CPT | DT40 Tdp1-/- hTDP1 cells, no CPT, ATP luminescence, 48 h | Potency, µM (series often up to 46.2 µM), for inactives: at the top dose activity change, negative = growth inhibition, usual class: inhibitors | 420,000 compounds, 15% hits | AID 686978, 2013; further: on the % scale 0 is the no-effect control and ±100 the full control effect; nearly all actives have a fitted effect of over 55% in size
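Growth of hTDP1-complemented DT40 Tdp1-knockout cells is measured by ATP luminescence after at least 48 hr compound exposure at 37 °C, with DMSO substituting for the 20 nM CPT used in the parallel screen.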
HepG2 tox: kills HepG2 cells in TGF-b inhibitor counter-screen | 410,000 compounds, 0.76% hits | Potency, µM (highest dose often 46.1 µM), without a hit: at the highest dose activity change, negative = cytotoxicity, most hits filed as cytotoxic | HepG2 CAGA-GFP viability, ATP luminescence, 18 h
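HepG2 CAGA-GFP cells (1000/well, DMEM with 1% FBS) received compound, then TGF-beta at 500 pg/mL final, and were incubated 18 hours at 37 degrees C. Viability was read by CellTiter-Glo luminescence. Media-only wells were set as complete cell-killing and DMSO as no toxicity.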
ATXN2 expr inh: ATXN2 expression inhibition. HEK-293 ATXN2-luciferase reporter, luminescence, 24 h. Potency, µM (titrated, usually from 57 µM), inactives show at the highest dose activity change, negative = inhibition, usual class: inhibitors. 360,000 compounds, 0.72% hits. AID 1745845; further: on the % scale 0 is the no-effect control and ±100 the full control effect; nearly all actives have a fitted effect of over 55% in size
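qHTS (up to 57 uM final) was run with 24 h compound exposure of reporter cells at 37 °C. Each well was multiplexed: SteadyGlo luminescence measured ATXN2-luciferase expression after a fluorogenic Gly-Phe-AFC viability readout (25 uM final).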
DT40 TDP1 CPT: DT40-hTDP1 cell growth loss with CPT; chicken DT40 Tdp1-/-;hTDP1 cells + 20 nM CPT, ATP luminescence, 48 h; Potency, µM (doses to about 46.2 µM), without a hit: at the highest dose activity change, negative = growth inhibition, usual class: inhibitors; 420,000 compounds, 12% hits; AID 686979; further: on the % scale 0 is the no-effect control and ±100 the full control effect; nearly all actives have a fitted effect of over 55% in size
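Chicken DT40 Tdp1-/- cells complemented with human TDP1, 400 cells/well, exposed to compounds plus 20 nM camptothecin for at least 48 h at 37 C; viability read as ATP content by CellTiter-Glo luminescence.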
S2 tox: reduces viability in counter-screen for ATXN expression inhibitors. S2 cells (HEK-293 line with an ATXN2-luciferase reporter) viability, CellTiter-Fluor protease fluorescence, 24 h. 400,000 compounds, 0.49% hits. Potency, µM (series often up to 56.7 µM), usual class: cytotoxic; further: nearly all actives have a fitted effect of over 40% in size
Starred values were filed as active, the others as inactive; i = inactive; ? = inconclusive; nt = no result shown; [ ] = remark or other dose. The list is not random: actives were taken first. Their share in the collection is about 17%. The call rests on the fitted dose curve; in most records, active means well fitted curve in the direction sought with a large enough effect; inconclusive means small, poorly fitted or top-dose-only effect, or another doubt; inactive means no such curve, though single readings can be large; an effect the other way counts as inactive or inconclusive. Potency means the concentration at half of the fitted maximal effect.

SMILES	TGFb inhibitor	DT40 TDP1 no CPT	HepG2 tox	ATXN2 expr inh	DT40 TDP1 CPT	S2 tox
COc1ccc(C2C(=O)N(C3CCCCCC3)CC(=O)N2CCc2ccc(OC)c(OC)c2)cc1 (stereo not drawn)	1%	?	-6%	nt	?	nt
COc1ccc(NC(=O)c2cc(C3CCCCN3C(=O)c3cc(OC)c(C)c(OC)c3)on2)c(C)c1 (stereo not drawn)	-26%	?	3%	-26%	?	i
CCn1c(-c2ccccc2F)nc2cc(NC(C)=O)cc(C(=O)N3CCCCC3c3nccn3C)c21 (stereo not drawn)	nt	-1%	nt	nt	2%[9.04 µM]	i
Cc1ccccc1Nc1c(-c2ccc(N3CCOCC3)cc2)nc2ccc(Cl)cn12	7%	16µM*	-9%	9%	18µM*	i
Cc1ccc2c(c1)C(c1ccccc1)N(C(=O)c1ccccc1F)CC(=O)N2 (stereo not drawn)	1%	?	-12%	-10%	18µM*	i
COc1ccc(-c2[nH]c(-c3ccc(Cl)cc3)nc2SCC(=O)Nc2nccs2)cc1	?	23µM*	-65%	-36%	16µM*	?
Cc1ccc(NC(=O)C2(c3ccccc3)CC2(Cl)Cl)cc1C (stereo not drawn)	?	16µM*	4%	40%	?	i
COc1cc(-c2nnc(-c3cccnc3)o2)cc(OC)c1OC	9%	-3%	6%	10%	?	i
COc1ccc(F)cc1S(=O)(=O)NCC(=O)NCc1cc(=O)n(C)c(=O)n1C	1%	2%	-3%	8%	13%	i
COc1ccc(N2CCN(CCCNC(=O)c3ccc(CS(=O)(=O)c4ccc(Cl)cc4)o3)CC2)cc1	-14%	21µM*	9%	nt	?	i
CCOC(=O)[C@H]1[C@H]2COc3ccc(C)cc3[C@@H]2N2C(=O)c3ccc(C)cc3NC(=O)[C@@]12C	-4%	?	5%	-10%	23µM*	i
Clc1ccc2nccnc2c1	?	0.79µM*	14µM*	nt	1µM*	nt
O=C(NCc1ccccc1)c1cc(C2CCCN(S(=O)(=O)c3cccs3)C2)on1 (stereo not drawn)	18%	?	-23%	-8%	?	i
CS(=O)(=O)c1ccc(C(=O)OCc2nnc(-c3ccc(Cl)cc3)o2)cc1[N+](=O)[O-]	?	4.6µM*	-83%	?	3.3µM*	nt
CCc1ccc(NC(=O)CSc2nc(-c3ccccc3)c(C#N)c(=O)[nH]2)cc1	0%	-5%	-19%	-3%	0%	i
CC1(C(=O)NS(=O)(=O)c2ccc(Cl)cc2)CCN1C(=O)C1(c2ccc(Cl)cc2)CCC1 (stereo not drawn)	-21%	?	-31%	-10%	21µM*	i
COCCCNC(=O)c1ccccc1Sc1ccc(NC(C)=O)nc1	6%	-6%	3%	-8%	-4%	i
COc1ccc(C2Nc3ccccc3C(=O)N2Cc2ccco2)cc1OC (stereo not drawn)	?	22µM*	-8%	nt	8.9µM*	nt
COC(=O)c1ccc(NC(=O)CCn2cnnn2)cc1	16%	7%	-2%	2%	5%	i
COc1cc(C2SC[C@H]3C(=O)N(c4ccccc4)C(=O)N23)cc(OC)c1OC (stereo partly drawn)	-20%	?	-11%	1%	-26%	i
CN(C)S(=O)(=O)N1CCCC(C(=O)c2ccc(-c3ccccc3)cc2)C1 (stereo not drawn)	2%	23µM*	-1%	-8%	?	i
CCc1ccc(/C=C/C(=O)c2cc(Br)ccc(=O)c2O)cc1	?	5.2µM*	-76%	32µM*	3.3µM*	?
CCN(c1ccccc1)c1nnc(NC(=O)Nc2ccccc2F)s1	-5%	2.6µM*	-23%	nt	?	nt
Cc1ccc(N(CC(=O)NC(C)c2ccccc2)S(=O)(=O)c2c(C)noc2C)cc1 (stereo not drawn)	?	16µM*	-26%	-9%	?	i

Screens: PubChem BioAssay, National Center for Advancing Translational Sciences (NCATS)
